Screening results (PubChem BioAssay)
MsrA inhibitor = inhibits bovine methionine sulfoxide reductase A; purified bovine MsrA, absorbance read-out; inhibition, % at 15.5 µM; actives 0.75% (n = 360,000); AID 651718;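 further: 0% = vehicle wells with enzyme and 100% = reference inhibitor wells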
MsrA act = activates bovine MsrA enzyme; activation, % at 10.6 µM; AID 602163; purified bovine MsrA, absorbance read-out; actives 0.3% (n = 360,000); in the data active means activation above about 7.5%;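 further: 0% = vehicle and 100% = reference activator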
rCAG RNA binder = r(CAG) repeat RNA binding. AID 651821. TO-PRO-1 dye displacement fluorescence. actives 1.3% (n = 370,000). inhibition, % at 3 µM;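 active means inhibition above the plate cutoff, the mean of all test compounds on that plate plus 3 SD, cut at about 35% in these data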;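 further: 0% = DMSO alone and 100% = 100 µM mitoxantrone as full dye displacement; higher means more dye released from RNA so lower well fluorescence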
HGIII-sPLA2 inh = Inhibits HGIII-sPLA2 liposome hydrolysis, primary screen | Q9NZ20 | QFRET BODIPY PC-A2 liposome hydrolysis, fluorescence | inhibition, % at 12.2 µM | actives 0.56% (n = 370,000) | AID 743126;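 active means inhibition above mean plus 3 SD of compounds lying within the high and low control bounds, cut at about 19% in these data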;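 further: 0% = median of test compound wells and 100% = no enzyme DMSO wells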
Target sequence (Q9NZ20 whole entry, looked up): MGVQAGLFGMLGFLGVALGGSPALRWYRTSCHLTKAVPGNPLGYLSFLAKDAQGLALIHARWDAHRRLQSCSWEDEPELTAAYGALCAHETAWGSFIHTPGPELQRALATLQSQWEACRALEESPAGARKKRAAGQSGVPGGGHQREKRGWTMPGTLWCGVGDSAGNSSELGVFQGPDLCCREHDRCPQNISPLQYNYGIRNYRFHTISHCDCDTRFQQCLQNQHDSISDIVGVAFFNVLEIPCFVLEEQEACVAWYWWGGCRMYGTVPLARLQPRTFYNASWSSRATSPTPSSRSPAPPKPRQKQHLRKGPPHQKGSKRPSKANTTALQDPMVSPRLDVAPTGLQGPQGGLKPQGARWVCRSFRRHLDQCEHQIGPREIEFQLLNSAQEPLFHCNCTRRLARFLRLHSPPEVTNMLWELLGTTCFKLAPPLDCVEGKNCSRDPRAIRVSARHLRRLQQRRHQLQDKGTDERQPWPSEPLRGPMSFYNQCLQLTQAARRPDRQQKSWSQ
MsrA inh confirm = confirmation of bovine MsrA inhibitors. AID 651822. inhibition, % at 15.5 µM. shares compounds with MsrA inhibitor. actives 41% (n = 2,300). purified bovine MsrA, absorbance read-out;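 further: coupled to thioredoxin reductase with NADPH and selenocystamine and DMSO as substrate; 0% = vehicle only and 100% = full effect of reference inhibitor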
An asterisk follows results filed as active. Rows were chosen to be rich in hits. Some 2.8% of all compounds tested hit in one or more screens of this group. Unless noted, no stated cut-off is given here; in the data, active means inhibition above about 4.5%; inactive means the rest.

CCNC(=S)N/N=C/c1cccs1 was read as MsrA inhibitor 5.5*, MsrA act -3.7, rCAG RNA binder 2.8, HGIII-sPLA2 inh 12.5 and MsrA inh confirm 2.7.
O=C(CSC(=S)N1CCCC1)N/N=C/c1c(O)[nH]c(=S)[nH]c1=O was read as MsrA inhibitor 5.2*, MsrA act -1.3, rCAG RNA binder 2.7, HGIII-sPLA2 inh 0.2 and MsrA inh confirm 5.2*.
Screening O=[N+]([O-])c1cc(S(=O)(=O)Nc2ccccc2)ccc1Nc1ccccc1 returned MsrA inhibitor 5.7*, MsrA act -4.8, rCAG RNA binder 12.0, HGIII-sPLA2 inh -18.1 and MsrA inh confirm 3.8.
For COC(=O)c1ccc(NC(=O)COC(=O)CCC2CCCC2)cc1 the results were MsrA inhibitor 0.0, MsrA act -3.6, rCAG RNA binder -0.4 and HGIII-sPLA2 inh -13.6.
`COc1ccc(C2=NOC(C(=O)Nc3cccc(O)c3)C2)cc1` (configuration not stated) gave MsrA inhibitor 0.8, MsrA act -7.8, rCAG RNA binder 0.8 and HGIII-sPLA2 inh -11.9.
For Nc1ccc(C(=O)N/N=C\C=C\c2cccc([N+](=O)[O-])c2)cc1 the results were MsrA inhibitor 9.9*, MsrA act -9.8, rCAG RNA binder 7.0, HGIII-sPLA2 inh 9.3 and MsrA inh confirm 6.8*.
Cc1ccc(C2=N/C(=C/N3CCOCC3)C(=O)O2)cc1 was read as MsrA inhibitor 6.5*, MsrA act -5.2, rCAG RNA binder -4.5, HGIII-sPLA2 inh -3.1 and MsrA inh confirm 7.6*.
Screening O=C(N/N=C/c1ccc([N+](=O)[O-])o1)c1cc(-c2ccncc2)nc2ccccc12 returned MsrA inhibitor 6.1*, MsrA act -10.5, rCAG RNA binder 18.9, HGIII-sPLA2 inh -3.0 and MsrA inh confirm 2.5.
`Nc1nc2nccc(-c3ccco3)n2n1` gave MsrA inhibitor 6.1*, MsrA act -5.1, rCAG RNA binder 0.5, HGIII-sPLA2 inh 0.8 and MsrA inh confirm 3.3.
Screening O=C(/C=C/c1cccs1)Nc1ccc(S(=O)(=O)Nc2ncccn2)cc1 returned MsrA inhibitor 4.7*, MsrA act -6.7, rCAG RNA binder 2.7, HGIII-sPLA2 inh -0.4 and MsrA inh confirm 4.5.
Oc1ccccc1C1N=C(c2ccccc2)NC(c2ccccc2)=N1 was read as MsrA inhibitor 0.4, MsrA act -2.5, rCAG RNA binder 6.4 and HGIII-sPLA2 inh -6.5.
`COc1nccnc1NS(=O)(=O)c1ccc(N=Cc2c(C)[nH]n(-c3ccc(Cl)cc3)c2=O)cc1` gave MsrA inhibitor -0.6, rCAG RNA binder 4.2 and HGIII-sPLA2 inh 2.4.
`CC1(C)CC(=O)C=C(Nc2ccc(C(=O)O)cc2)C1` gave MsrA inhibitor 7.0*, MsrA act -3.7, rCAG RNA binder -2.8, HGIII-sPLA2 inh 2.9 and MsrA inh confirm 3.3.
Screening CCN(CC)S(=O)(=O)c1ccc(NC(=O)COC(=O)c2ccc(Br)o2)cc1 returned MsrA inhibitor 1.4, MsrA act -10.3, rCAG RNA binder 0.9 and HGIII-sPLA2 inh -13.1.
CN(C)CCC(C(=O)c1ccccc1)c1ccccn1 (configuration not stated) was read as MsrA act -2.1.
For COc1ccc(OC)c(NC(=O)C23CCC(C)(C(=O)O2)C3(C)C)c1 (configuration not stated) the results were MsrA inhibitor -0.6, MsrA act -2.0, rCAG RNA binder -6.5 and HGIII-sPLA2 inh 6.2.
CN(C)/C=N/c1nc2ncc(-c3ccc(Cl)cc3)c(/N=C/N(C)C)n2n1 was read as MsrA inhibitor 5.2*, MsrA act -8.4, rCAG RNA binder -2.6, HGIII-sPLA2 inh 6.5 and MsrA inh confirm 2.7.
`N=c1sccn1CC(=O)Nc1ccc(S(=O)(=O)N2CCOCC2)cc1` gave MsrA inhibitor -1.0, MsrA act -1.3, rCAG RNA binder 2.4 and HGIII-sPLA2 inh 4.6.
COc1ccc(CN(C)CC(O)COC(c2ccccc2)c2ccccc2)c(OC)c1OC (configuration not stated) was read as MsrA inhibitor -1.1, MsrA act 0.6, rCAG RNA binder -7.6 and HGIII-sPLA2 inh -11.0.
CCCNC1=CC(=O)CC(C)(C)C1 was read as MsrA inhibitor 1.0, MsrA act 0.7, rCAG RNA binder -0.8 and HGIII-sPLA2 inh 13.1.
Screening COc1cc(C(=O)N/N=C/c2sc(N3CCOCC3)nc2-c2ccccc2)cc(OC)c1OC returned MsrA inhibitor 6.6*, MsrA act -5.4, rCAG RNA binder -0.6, HGIII-sPLA2 inh -0.9 and MsrA inh confirm 3.3.
Screening CCCCN(C(=O)C1=COCCO1)c1c(N)n(Cc2ccccc2)c(=O)[nH]c1=O returned MsrA inhibitor 0.3, MsrA act -7.7, rCAG RNA binder 1.6 and HGIII-sPLA2 inh 7.8.
O=C(O)c1ccc(N/N=C/c2cccc3nccnc23)cc1 was read as MsrA inhibitor 5.3*, MsrA act -8.4, rCAG RNA binder 0.7, HGIII-sPLA2 inh 0.9 and MsrA inh confirm 3.8.
For COc1ccc(CN2CCN(Cc3ccccc3)C(CCO)C2)cc1OC (configuration not stated) the results were MsrA inhibitor -1.7, MsrA act -2.2, rCAG RNA binder -4.9 and HGIII-sPLA2 inh -0.5.
For COc1cc(C(=O)NCC(=O)N/N=C/c2ccc(-c3cccc([N+](=O)[O-])c3)o2)cc(OC)c1OC the results were MsrA inhibitor 5.3*, MsrA act -1.7, rCAG RNA binder 11.8, HGIII-sPLA2 inh 0.9 and MsrA inh confirm 3.3.
`Cc1cc[n+](C2=C([O-])c3ccccc3C(=O)/C2=N\S(=O)(=O)c2cccs2)cc1C` gave MsrA inhibitor 0.1, MsrA act -8.2, rCAG RNA binder 1.0 and HGIII-sPLA2 inh 4.1.
`Cn1cc(S(=O)(=O)c2ccccc2)c(=O)c2cc(Cl)ccc21` gave MsrA inhibitor 0.1, MsrA act -6.3, rCAG RNA binder 1.1 and HGIII-sPLA2 inh 5.2.
For C[C@H]1COC2=C1C(=O)C(=O)c1c2ccc2c1CCCC2(C)C the results were MsrA act -11.2.
For CCOc1ccc(/C=C(\C)C(=O)c2c(C)cc(C)[nH]c2=O)cc1 the results were MsrA inhibitor 6.2*, MsrA act -4.2, rCAG RNA binder -3.7, HGIII-sPLA2 inh 7.0 and MsrA inh confirm 3.3.
Cc1cccc(/C=N/n2c(COc3ccccc3)n[nH]c2=S)c1 was read as MsrA inhibitor 0.9, MsrA act 2.3, rCAG RNA binder 22.5 and HGIII-sPLA2 inh 3.4.
O=C(N/N=C/c1ccc([N+](=O)[O-])cc1)c1[nH]ncc1Br was read as MsrA inhibitor 4.9*, MsrA act -11.3, rCAG RNA binder -1.6, HGIII-sPLA2 inh 4.3 and MsrA inh confirm 3.4.
COc1cc(CNCc2cccs2)ccc1OCc1ccccc1 was read as MsrA inhibitor 0.3, MsrA act -0.1, rCAG RNA binder -5.9 and HGIII-sPLA2 inh -20.2.
Screening O=C(CN1C(=O)S/C(=C\c2ccccn2)C1=O)Nc1ccccc1 returned MsrA inhibitor 0.4, MsrA act -1.4, rCAG RNA binder 1.8 and HGIII-sPLA2 inh -1.1.
For CCN(CC)c1ccc(/C=N/NS(=O)(=O)c2cccc([N+](=O)[O-])c2)cc1 the results were MsrA inhibitor 5.4*, MsrA act -6.7, rCAG RNA binder 4.0, HGIII-sPLA2 inh 14.6 and MsrA inh confirm 3.3.
